Laboratory results as given in PubChem BioAssay AID1159580 (chemical genetic matrix, 2015).
In all, about 5,500 compounds went through this assay and about 2,000 (36%) were called active. Roughly 18% stayed inconclusive and do not appear here. Rule as the data show it: active = normalized growth mostly below about 0.91 (no sharp cut-off); inconclusive = no clear call, values can overlap the other calls; inactive = mostly above about 0.92. The list shows a part of the results.

Assay: chemical genetic growth profiling, strain panel (AID 1159580);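 also: tested at 20 µM; growth read once vehicle control cultures reached saturation at 30 °C; 1 = growth at the plate median or of vehicle wells; lower values mean less growth of the strain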
Conditions: growth OD

Measured: normalized growth

NCCc1cccc(O)c1
inactive: S. cerevisiae deletion strains, locus YAL013W, strain DEP1, hits give low values 1.01 | S. cerevisiae deletion strains, locus YBR021W, strain FUR4, hits give low values 0.972 | S. cerevisiae deletion strains, locus YBR229C, strain ROT2, hits give low values 0.983 | S. cerevisiae deletion strains, locus YCL029C, strain bik1, hits give low values 0.981 | S. cerevisiae deletion strains, locus YDL035C, strain GPR1, hits give low values 1.01 | S. cerevisiae deletion strains, locus YDL074C, strain BRE1, hits give low values 1.01 | S. cerevisiae deletion strains, locus YDL101C, strain DUN1, hits give low values 0.985 | S. cerevisiae deletion strains, locus YDL134C, strain PPH21, hits give low values 0.984 | S. cerevisiae deletion strains, locus YDL185W, strain tfp1, hits give low values 0.989 | S. cerevisiae deletion strains, locus YDL192W, strain arf1, hits give low values 0.979 | S. cerevisiae deletion strains, locus YDR101C, strain arx1, hits give low values 0.985 | S. cerevisiae deletion strains, locus YDR150W, strain NUM1, hits give low values 1 | S. cerevisiae deletion strains, locus YDR162C, strain NBP2, hits give low values 0.996 | S. cerevisiae deletion strains, locus YDR318W, strain mcm21, hits give low values 0.983 | S. cerevisiae deletion strains, locus YDR388W, hits give low values 0.981 | S. cerevisiae deletion strains, locus YDR502C, strain sam2, hits give low values 0.992 | S. cerevisiae deletion strains, locus YEL061C, strain CIN8, hits give low values 0.994 | S. cerevisiae deletion strains, locus YER110C, hits give low values 0.985 | S. cerevisiae deletion strains, locus YER155C, strain BEM2, hits give low values 0.951 | S. cerevisiae deletion strains, locus YER167W, strain BCK2, hits give low values 0.982 | S. cerevisiae deletion strains, locus YGL078C, strain dbp3, hits give low values 0.989 | S. cerevisiae deletion strains, locus YGL086W, strain mad1, hits give low values 0.976 | S. cerevisiae deletion strains, locus YGL248W, strain PDE1, hits give low values 0.982 | S. cerevisiae deletion strains, locus YGR078C, strain PAC10, hits give low values 1 | S. cerevisiae deletion strains, locus YGR135W, strain pre9, hits give low values 0.982 | S. cerevisiae deletion strains, locus YGR229C, strain SMI1, hits give low values 1.05 | S. cerevisiae deletion strains, locus YGR252W, strain gcn5, hits give low values 0.952 | S. cerevisiae deletion strains, locus YHR030C, strain SLT2, hits give low values 0.994 | S. cerevisiae deletion strains, locus YHR079C, strain IRE1 (second series), hits give low values 0.986 | S. cerevisiae deletion strains, locus YHR094C, strain hxt1, hits give low values 0.992 | S. cerevisiae deletion strains, locus YHR129C, strain ARP1, hits give low values 0.987 | S. cerevisiae deletion strains, locus YHR200W, strain rpn10, hits give low values 0.974 | S. cerevisiae deletion strains, locus YIL066C, strain RNR3, hits give low values 0.996 | S. cerevisiae deletion strains, locus YIL073C, strain SPO22, hits give low values 0.946 | S. cerevisiae deletion strains, locus YIL125W, strain kgd1, hits give low values 0.984 | S. cerevisiae deletion strains, locus YIR030C, strain dcg1, hits give low values 0.991 | S. cerevisiae deletion strains, locus YJL095W, strain BCK1, hits give low values 1 | S. cerevisiae deletion strains, locus YJL134W, strain LCB3, hits give low values 0.992 | S. cerevisiae deletion strains, locus YJL168C, strain set2, hits give low values 0.987 | S. cerevisiae deletion strains, locus YJL187C, strain SWE1 (second series), hits give low values 0.991 | S. cerevisiae deletion strains, locus YJR043C, strain POL32, hits give low values 0.979 | S. cerevisiae deletion strains, locus YJR075W, strain HOC1, hits give low values 0.998 | S. cerevisiae deletion strains, locus YKL009W, strain mrt4, hits give low values 0.965 | S. cerevisiae deletion strains, locus YKL068W, hits give low values 0.992 | S. cerevisiae deletion strains, locus YKL085W, strain MDH1 (second series), hits give low values 0.987 | S. cerevisiae deletion strains, locus YKL085W, strain MDH1, hits give low values 0.987 | S. cerevisiae deletion strains, locus YKL190W, strain CNB1, hits give low values 0.997 | S. cerevisiae deletion strains, locus YKR001C, strain vps1, hits give low values 0.976 | S. cerevisiae deletion strains, locus YLR039C, strain RIC1, hits give low values 0.972 | S. cerevisiae deletion strains, locus YLR058C, strain SHM2, hits give low values 0.992 | S. cerevisiae deletion strains, locus YLR102C, strain apc9, hits give low values 0.99 | S. cerevisiae deletion strains, locus YLR262C, strain YPT6, hits give low values 0.997 | S. cerevisiae deletion strains, locus YLR268W, strain sec22, hits give low values 0.989 | S. cerevisiae deletion strains, locus YLR330W, strain CHS5, hits give low values 0.99 | S. cerevisiae deletion strains, locus YLR342W, strain FKS1 (second series), hits give low values 0.963 | S. cerevisiae deletion strains, locus YLR371W, strain rom2, hits give low values 0.991 | S. cerevisiae deletion strains, locus YLR418C, strain cdc73, hits give low values 0.985 | S. cerevisiae deletion strains, locus YML016C, strain PPZ1, hits give low values 0.985 | S. cerevisiae deletion strains, locus YML032C, strain rad52, hits give low values 0.978 | S. cerevisiae deletion strains, locus YML124C, strain tub3, hits give low values 0.989 | S. cerevisiae deletion strains, locus YMR078C, strain ctf18, hits give low values 0.983 | S. cerevisiae deletion strains, locus YMR223W, strain ubp8, hits give low values 0.979 | S. cerevisiae deletion strains, locus YMR263W, strain SAP30, hits give low values 1 | S. cerevisiae deletion strains, locus YMR307W, strain GAS1, hits give low values 0.991 | S. cerevisiae deletion strains, locus YNL067W, strain RPL9B, hits give low values 1.01 | S. cerevisiae deletion strains, locus YNL128W, strain TEP1, hits give low values 1.03 | S. cerevisiae deletion strains, locus YNL153C, strain GIM3, hits give low values 0.996 | S. cerevisiae deletion strains, locus YNL233W, strain BNI4, hits give low values 0.989 | S. cerevisiae deletion strains, locus YNL250W, strain rad50, hits give low values 0.984 | S. cerevisiae deletion strains, locus YNL271C, strain bni1, hits give low values 0.991 | S. cerevisiae deletion strains, locus YNL298W, strain CLA4, hits give low values 0.98 | S. cerevisiae deletion strains, locus YNL307C, strain MCK1, hits give low values 0.981 | S. cerevisiae deletion strains, locus YNL322C, strain KRE1, hits give low values 0.998 | S. cerevisiae deletion strains, locus YNR052C, strain pop2, hits give low values 0.987 | S. cerevisiae deletion strains, locus YOL006C, strain TOP1, hits give low values 0.986 | S. cerevisiae deletion strains, locus YOL012C, strain htz1 0.834 | S. cerevisiae deletion strains, locus YOL147C, strain pex11, hits give low values 0.986 | S. cerevisiae deletion strains, locus YOR061W, strain CKA2, hits give low values 0.991 | S. cerevisiae deletion strains, locus YOR069W, strain VPS5, hits give low values 0.988 | S. cerevisiae deletion strains, locus YOR136W, strain idh2, hits give low values 0.975 | S. cerevisiae deletion strains, locus YOR144C, strain elg1, hits give low values 0.986 | S. cerevisiae deletion strains, locus YOR184W, strain ser1, hits give low values 0.965 | S. cerevisiae deletion strains, locus YOR316C, strain cot1, hits give low values 0.989 | S. cerevisiae deletion strains, locus YPL055C, strain LGE1, hits give low values 1.04 | S. cerevisiae deletion strains, locus YPL241C, strain CIN2, hits give low values 1 | S. cerevisiae deletion strains, locus YPR119W, strain clb2, hits give low values 0.992 | S. cerevisiae deletion strains, locus YPR141C, strain kar3, hits give low values 0.988 | S. cerevisiae deletion strains, locus YPR163C, strain tif3, hits give low values 0.984 | S. cerevisiae deletion strains, locus YPR167C, strain met16, hits give low values 0.981 | S. cerevisiae deletion strains, strain wtn01, hits give low values 0.987 | S. cerevisiae strains, strain wild type, hits give low values 1.02
